The whole screen tested about 54,000 sequences, of which about 4,000 (7.4%) were called active. No stated cut-off is given here; in the data, active = GI50 up to about 1.1 µM and inactive = higher. A selection follows. Measured potencies and affinities stand elsewhere.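 Results reflect a 48-hour exposure of cells in 96-well plates to compound at five concentrations. At the GI50, growth is halved.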

In the assay the test system is SNB-75. In words: NCI tumour cell line growth inhibition, 48 h.
For “[Bis(aminomethyl)pentamethylenesilane]tetrachloropaltinum(IV), CHEMBL2146204”, the GI50 is 2.64 µM.
“[Bis(aminomethyl)diethylsilane]tetrachloroplatinum(IV), CHEMBL2146203” displayed a GI50 of 3.8 µM.
With CISPLATIN, CHEMBL11359, the GI50 amounted to 2.84 µM.
In the case of “mu-(1,7-nanodiamine-N,N')bis-(cis-aminedichloroplatimum (II)), CHEMBL2146215”, the GI50 is 12.4 µM.
In the case of “cis-Bis[[(trimethylsilyl)methyl]amino]tetrachloroplatinum(IV), CHEMBL2146191” it was 15 µM.
Consider “[Bis(aminomethyl)ethylmethylsilane]tetrachloroplatinum(IV), CHEMBL2146192”, for which the GI50 is 3.53 µM.
Turning to “[Bis(aminomethyl)dimethylsilane]tetrachloroplatinum(IV), CHEMBL2146190”, the GI50 was found to be 11.5 µM.
Substance “[Bis(aminomethyl)pentamethylenesilane]dichloropaltinum(II), CHEMBL2146202” returned a GI50 of 2.9 µM.
For the substance “[Bis(aminomethyl)tetramethylenesilane]dichloropaltinum(II), CHEMBL2146205”, the GI50 was determined as 29.5 µM.
“[Bis(aminomethyl)dimethylsilane]dichloroplatinum (II), CHEMBL2146201” displayed a GI50 of 9.23 µM.
“[Bis(aminomethyl)tetramethylenesilane]tetrachloropaltinum(IV), CHEMBL2146189”: the GI50 came out at 5.7 µM.
